Values without a mark were called inactive. Where a call stands in place of a potency, no number is given. Activity calls are given as the source filed them. Unless noted, calls follow the shape of the dose curve; as a rule, active = well fitted curve in the direction sought with a large enough effect in the repeat runs; inconclusive = weak or mixed curves; inactive = no such curve, though single readings can be large; an effect the other way counts as inactive or inconclusive. Positions of bridges follow the written chain, without caps; N, C: chain ends. Non-standard residues stand in square brackets, D forms with d. Residues, ends and D or L forms follow the SMILES beside them. ξ: configuration not given here. *: point of attachment. d(aThr) = C[C@@H](O)[C@@H](N)C(=O)O; ξThr(3R) = C[C@@H](O)C(N)C(=O)O; X3 = CC[C@@H](C)CCCCC(=O)*; dDab = NCC[C@@H](N)C(=O)O
How the values were obtained:
[1] = qHTS assay to identify small molecule antagonists of the thyroid receptor (TR) signaling pathway - cell viability counter screen (AID 743064); also: nearly all actives have a fitted effect of over 50% in size; also: potency is read from the fitted curve at half-maximal effect
Method in brief: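 Same-well viability check: GH3.TRE-Luc cells stimulated with 1 nM T3 alongside test compound for 23.5 h, followed by CellTiter-Fluor fluorescence.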

[2] = qHTS assay to identify small molecule antagonists of the thyroid receptor (TR) signaling pathway (AID 743065); also: nearly all actives have a fitted effect of over 55% in size; also: potency is read from the fitted curve at half-maximal effect
Method in brief: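 Antagonism measured as loss of luciferase signal in GH3 cells stably carrying a TRE-luciferase reporter, co-treated with compound and T3 (1 nM final) for 23.5 h at 37 C. Viability was read in the same well by CellTiter-Fluor.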

[3] = system: thyroid hormone receptor (rat, GH3 cells); experiment: qHTS assay to identify small molecule agonists of the thyroid receptor (TR) signaling pathway (AID 743066; calls by dose curve; also: potency is read from the fitted curve at half-maximal effect)
[4] = qHTS assay to identify small molecule antagonists of the estrogen receptor alpha (ER-alpha) signaling pathway - cell viability counter screen (AID 743074; calls by dose curve;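 also: HEK293 cells carrying ER-alpha-UAS-bla reporter stimulated with 17beta-estradiol; nearly all actives have a fitted effect of over 45% in size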; also: potency is read from the fitted curve at half-maximal effect)
[5] = molecular target: Aromatase (Homo sapiens) (UniProt P11511); experiment: qHTS assay to identify aromatase inhibitors (AID 743083); also: nearly all actives have a fitted effect of over 55% in size; also: potency is read from the fitted curve at half-maximal effect
Sequence of Aromatase (Homo sapiens) (P11511 whole entry, looked up): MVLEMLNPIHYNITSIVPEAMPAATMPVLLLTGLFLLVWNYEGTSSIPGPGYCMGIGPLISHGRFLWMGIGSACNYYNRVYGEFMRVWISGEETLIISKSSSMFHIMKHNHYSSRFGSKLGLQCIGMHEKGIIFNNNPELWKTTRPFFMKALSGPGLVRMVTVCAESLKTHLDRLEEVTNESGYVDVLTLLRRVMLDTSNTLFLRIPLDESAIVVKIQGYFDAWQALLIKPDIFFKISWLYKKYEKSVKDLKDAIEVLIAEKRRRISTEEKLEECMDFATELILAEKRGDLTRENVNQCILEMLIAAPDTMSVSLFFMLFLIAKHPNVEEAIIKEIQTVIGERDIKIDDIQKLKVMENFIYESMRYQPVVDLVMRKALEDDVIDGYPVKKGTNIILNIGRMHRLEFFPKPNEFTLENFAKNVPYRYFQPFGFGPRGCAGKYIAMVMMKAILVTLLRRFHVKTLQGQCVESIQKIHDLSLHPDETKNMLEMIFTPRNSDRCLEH

[6] = qHTS assay to identify aromatase inhibitors - cell viability counter screen (AID 743084);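 also: cells stimulated with testosterone during compound exposure; nearly all actives have a fitted effect of over 55% in size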; also: potency is read from the fitted curve at half-maximal effect
[7] = molecular target: Aryl hydrocarbon receptor (Homo sapiens) (UniProt P35869); experiment: qHTS assay to identify small molecule that activate the aryl hydrocarbon receptor (AhR) signaling pathway (AID 743085); also: nearly all actives have a fitted effect of over 15% in size; also: potency is read from the fitted curve at half-maximal effect;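 as to activation: HG2L7.5c1 human HepG2 liver cells with stably integrated DRE-driven firefly reporter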
Sequence of Aryl hydrocarbon receptor (Homo sapiens) (P35869 whole entry, looked up): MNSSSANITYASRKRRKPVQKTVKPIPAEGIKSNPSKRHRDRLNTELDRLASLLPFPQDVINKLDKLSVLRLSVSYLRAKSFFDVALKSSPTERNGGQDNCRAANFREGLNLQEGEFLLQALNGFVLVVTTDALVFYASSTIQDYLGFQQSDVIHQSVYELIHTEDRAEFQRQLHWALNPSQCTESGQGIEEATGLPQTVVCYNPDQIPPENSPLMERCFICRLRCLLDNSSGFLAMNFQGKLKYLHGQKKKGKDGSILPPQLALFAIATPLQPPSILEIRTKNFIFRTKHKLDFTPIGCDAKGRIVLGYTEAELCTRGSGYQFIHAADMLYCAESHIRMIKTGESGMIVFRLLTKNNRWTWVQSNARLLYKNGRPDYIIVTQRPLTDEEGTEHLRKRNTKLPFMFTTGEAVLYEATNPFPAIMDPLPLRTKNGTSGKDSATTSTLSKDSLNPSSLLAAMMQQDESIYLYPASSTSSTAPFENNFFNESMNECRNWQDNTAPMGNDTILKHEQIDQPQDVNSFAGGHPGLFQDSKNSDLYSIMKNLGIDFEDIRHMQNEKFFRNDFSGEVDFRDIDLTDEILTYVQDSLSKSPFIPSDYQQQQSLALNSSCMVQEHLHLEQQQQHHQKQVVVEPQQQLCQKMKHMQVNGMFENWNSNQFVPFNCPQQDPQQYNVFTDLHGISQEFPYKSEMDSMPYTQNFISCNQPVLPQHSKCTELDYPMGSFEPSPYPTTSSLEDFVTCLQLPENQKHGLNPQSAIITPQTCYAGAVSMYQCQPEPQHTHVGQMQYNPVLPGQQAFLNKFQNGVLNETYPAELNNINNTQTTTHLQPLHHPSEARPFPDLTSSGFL
Method in brief: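 Reporter assay in engineered HepG2 line HG2L7.5c1, whose plasmid carries twenty dioxin responsive elements upstream of firefly luciferase. Treatment lasted 24 h at 37C; ONE-Glo luminescence gauged induction.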

[8] = qHTS assay to identify small molecule that activate the aryl hydrocarbon receptor (AhR) signaling pathway - cell viability counter screen (AID 743086); also: nearly all actives have a fitted effect of over 45% in size; also: potency is read from the fitted curve at half-maximal effect
Method in brief: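 Cytotoxicity counter screen: CellTiter-Fluor signal (30 min, 37 C) in 4000 HepG2 cells/well carrying the DRE-luciferase reporter, following 24 h compound exposure at 37 C.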

[9] = molecular target: Peroxisome proliferator-activated receptor gamma (Homo sapiens) (UniProt P37231); experiment: qHTS assay to identify small molecule agonists of the peroxisome proliferator-activated receptor gamma (PPARg) signaling pathway (AID 743094; active = well fitted activation curve with a large enough effect in the signal ratio in the repeat runs, not every such curve was filed as active; inconclusive = weak or mixed curves, or effect the other way; inactive = no such curve, though single readings can be large or run the other way; the % refers to the signal ratio)
Sequence of Peroxisome proliferator-activated receptor gamma (Homo sapiens) (P37231 whole entry, looked up): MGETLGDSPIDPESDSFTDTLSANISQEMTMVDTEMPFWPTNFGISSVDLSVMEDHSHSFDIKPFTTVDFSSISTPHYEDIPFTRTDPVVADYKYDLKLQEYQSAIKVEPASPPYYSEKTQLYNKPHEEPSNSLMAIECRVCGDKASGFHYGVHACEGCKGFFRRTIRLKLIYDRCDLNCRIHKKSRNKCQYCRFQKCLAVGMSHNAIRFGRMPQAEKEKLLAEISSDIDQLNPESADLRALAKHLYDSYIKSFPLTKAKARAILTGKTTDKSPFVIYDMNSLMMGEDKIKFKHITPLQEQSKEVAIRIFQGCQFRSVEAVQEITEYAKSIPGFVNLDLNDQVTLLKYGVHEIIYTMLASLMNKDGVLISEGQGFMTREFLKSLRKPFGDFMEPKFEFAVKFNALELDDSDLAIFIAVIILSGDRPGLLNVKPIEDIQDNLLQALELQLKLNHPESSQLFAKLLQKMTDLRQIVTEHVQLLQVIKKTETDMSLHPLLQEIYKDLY
Method in brief: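 Cell-based bla reporter, HEK293H background, PPARg-driven UAS. Pre-incubation 5 h, 37C, 5% CO2. Compound 17 h, 37C. Substrate 1 h RT; fluorescence.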

[10] = qHTS assay to identify small molecule phospholipidosis (PLD) inducers (AID 1259344; active = well fitted curve in the direction sought with a large enough effect; inconclusive = small, poorly fitted or top-dose-only effect, or another doubt; inactive = no such curve, though single readings can be large; an effect the other way counts as inactive or inconclusive; also: potency is read from the fitted curve at half-maximal effect)
Method in brief: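 Phospholipid accumulation was scored by imaging: fixed, Hoechst-counterstained HepG2 cells stained with LipidTOX Red after 24 h compound exposure at 37 C. Read-outs were pit count and pit intensity per well or per cell, with amiodarone and DMSO controls.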

[11] = molecular target: Nuclear receptor subfamily 1 group I member 2 (Rattus norvegicus) (UniProt Q9R1A7); experiment: Rat pregnane X receptor (rPXR) activation by small molecules, qHTS assay (AID 1346983); conditions: rPXR luciferase reporter cells, One-Glo luminescence, 24 h; max activation: stronger effect = higher value; also: nearly all actives have a fitted effect of over 20% in size; also: potency is read from the fitted curve at half-maximal effect
Sequence of Nuclear receptor subfamily 1 group I member 2 (Rattus norvegicus) (Q9R1A7 whole entry, looked up): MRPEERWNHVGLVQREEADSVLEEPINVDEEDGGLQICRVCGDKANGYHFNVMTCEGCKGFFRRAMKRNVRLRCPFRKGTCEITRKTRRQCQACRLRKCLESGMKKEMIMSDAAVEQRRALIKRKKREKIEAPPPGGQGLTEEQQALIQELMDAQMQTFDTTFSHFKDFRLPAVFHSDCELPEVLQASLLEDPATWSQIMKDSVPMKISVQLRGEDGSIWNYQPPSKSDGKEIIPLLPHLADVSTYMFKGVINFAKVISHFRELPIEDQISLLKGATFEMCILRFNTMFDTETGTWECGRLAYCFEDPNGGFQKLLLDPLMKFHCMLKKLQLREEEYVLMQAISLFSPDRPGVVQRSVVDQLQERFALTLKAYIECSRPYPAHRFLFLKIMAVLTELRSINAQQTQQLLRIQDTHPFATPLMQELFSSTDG
Method in brief: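 Luminescent readout (One-Glo luciferase, 30 min room temperature) followed 24 hr compound treatment at 37 C of rPXR cells plated 2,000 per well and preincubated 5hr; qHTS format with compounds delivered in DMSO.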

[12] = molecular target: Nuclear receptor subfamily 1 group I member 2 (Homo sapiens) (UniProt O75469); experiment: CYP3A4 induction through human pregnane X receptor (PXR) by small molecules, qHTS assay (AID 1346984); also: nearly all actives have a fitted effect of over 40% in size; also: potency is read from the fitted curve at half-maximal effect
Method in brief: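 Human PXR activation is tracked via CYP3A4 promoter-luciferase in DPX-2 (HepG2) cells. Compounds treat cells for 24hr at 37C, and luminescence is read after One-Glo.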

[13] = molecular target: Nuclear receptor subfamily 1 group I member 2 (Homo sapiens) (UniProt O75469); experiment: Human pregnane X receptor (PXR) activation by small molecules, qHTS assay (AID 1346985); also: nearly all actives have a fitted effect of over 40% in size; also: potency is read from the fitted curve at half-maximal effect
Method in brief: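 DPX-2 cells (HepG2 co-transfected with a PXR response element and a CYP3A4-promoter luciferase construct) were seeded at 2,000 per well, rested 5 hr at 37C, then exposed to DMSO-dissolved compounds for 24 hr. Activation was read as luciferase luminescence.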

[14] = molecular target: Estrogen receptor (Homo sapiens) (UniProt P03372); experiment: qHTS assay to identify small molecule antagonists of the estrogen receptor alpha (ER-alpha) signaling pathway (AID 743069; active = well fitted curve in the direction sought with a large enough effect in the signal ratio in the repeat runs, not every such curve was filed as active; inconclusive = weak or mixed curves, or effect the other way; inactive = no such curve, though single readings can be large or run the other way; the % refers to the signal ratio; also: potency is read from the fitted curve at half-maximal effect)
Sequence of Estrogen receptor (Homo sapiens) (P03372 whole entry, looked up): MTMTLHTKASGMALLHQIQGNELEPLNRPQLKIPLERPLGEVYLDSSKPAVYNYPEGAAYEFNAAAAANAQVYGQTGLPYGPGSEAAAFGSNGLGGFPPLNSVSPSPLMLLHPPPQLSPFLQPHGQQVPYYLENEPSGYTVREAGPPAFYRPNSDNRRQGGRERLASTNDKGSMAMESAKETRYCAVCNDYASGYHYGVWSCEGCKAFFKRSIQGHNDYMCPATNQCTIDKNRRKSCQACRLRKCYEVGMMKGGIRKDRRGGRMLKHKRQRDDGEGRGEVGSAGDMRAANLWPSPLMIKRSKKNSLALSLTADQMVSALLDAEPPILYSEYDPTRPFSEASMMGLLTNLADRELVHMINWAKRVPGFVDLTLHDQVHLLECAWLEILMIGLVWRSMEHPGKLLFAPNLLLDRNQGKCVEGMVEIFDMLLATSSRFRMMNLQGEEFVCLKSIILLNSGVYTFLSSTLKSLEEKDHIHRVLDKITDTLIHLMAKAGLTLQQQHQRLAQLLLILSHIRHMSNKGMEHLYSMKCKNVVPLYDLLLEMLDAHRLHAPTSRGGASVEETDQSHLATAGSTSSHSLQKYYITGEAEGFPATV
Method in brief: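 Antagonist mode: compounds in DMSO were co-added with 17beta-estradiol to ER-alpha-bla HEK293 cells (2% charcoal-stripped serum) and left 18 h at 37C. Reporter inhibition was measured as FRET fluorescence after 2 h LiveBLAzer substrate at room temperature.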

[15] = molecular target: Estrogen receptor (Homo sapiens) (UniProt P03372); experiment: qHTS assay to identify small molecule agonists of the estrogen receptor alpha (ER-alpha) signaling pathway (AID 743075; calls by dose curve;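 also: HEK293 GripTite cells with ER-alpha and UAS-driven beta-lactamase reporter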; also: potency is read from the fitted curve at half-maximal effect)
[16] = qHTS assay to identify small molecule antagonists of the estrogen receptor alpha (ER-alpha) signaling pathway using the BG1 cell line - cell viability counter screen (AID 743081);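 also: compound given together with 17beta-estradiol as the ER stimulus; nearly all actives have a fitted effect of over 45% in size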; also: potency is read from the fitted curve at half-maximal effect
[17] = qHTS assay to identify small molecule antagonists of the estrogen receptor alpha (ER-alpha) signaling pathway using the BG1 cell line (AID 743080; calls by dose curve;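 also: BG1 cells stimulated with 17beta-estradiol alongside compound; nearly all actives have a fitted effect of over 25% in size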; also: potency is read from the fitted curve at half-maximal effect)
Method in brief: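 Endogenous full-length ER-alpha in BG1-Luc-4E2 cells drives a stably integrated 4×ERE luciferase gene; compounds were tested against 17beta-estradiol over 21.5 h, with luminescence and multiplexed viability fluorescence recorded.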

[18] = molecular target: Estrogen receptor (Homo sapiens) (UniProt P03372); experiment: qHTS assay to identify small molecule agonists of the estrogen receptor alpha (ER-alpha) signaling pathway using the BG1 cell line (AID 743079); conditions: BG1Luc4E2 cells, ERE-luciferase agonist, 22 h; activation: at 70.3 µM (top of the series); also: nearly all actives have a fitted effect of over 20% in size; also: potency is read from the fitted curve at half-maximal effect

Compound	Potency [1]	Potency [2]	Potency [3]	Potency [4]	Potency [5]	Potency [6]	Potency [7]	Potency [8]	Potency [9]	Potency [10]	max activation [11] [%]	Potency [12]	Potency [13]	Potency [14]	Potency [15]	Potency [16]	Potency [17]	Potency [18]	Potency [11]
COc1ccccc1N1CCN(CCCC(=O)c2ccc(F)cc2)CC1	inactive	inactive	inactive	inactive	inactive	inactive	10.6 µM (active)	inactive	inactive	inactive	8.11	6.31 µM (active)	7.94 µM (active)						
COc1ccc(C[C@H](N)C(=O)N[C@H]2[C@@H](O)[C@H](n3cnc4c(N(C)C)ncnc43)O[C@@H]2CO)cc1	11.9 µM (active)	10.6 µM (active)		inactive	11.9 µM (active)	9.44 µM (active)	inactive	3.76 µM (active)		inactive	-3.7	inactive	inactive	4.25 µM [inconclusive] (active)	inactive	21.1 µM (active)			
COc1cc(C)c(/C=C/C(C)=C/C=C/C(C)=C/C(=O)O)c(C)c1C	inactive		5.96 µM (active)	inactive		inactive	inactive	inactive		inactive	-4.44	inactive	inactive		4.25 µM [inconclusive] (active)	inactive	0.473 µM (active)		
CC(C)C[C@H](NC(=O)[C@@H](Cc1c[nH]c2ccccc12)NC(=O)[C@H](Cc1ccc(O)cc1)NC(=O)[C@H](CO)NC(=O)[C@H](Cc1c[nH]c2ccccc12)NC(=O)[C@H](Cc1cnc[nH]1)NC(=O)[C@@H]1CCC(=O)N1)C(=O)N[C@@H](CCCN=C(N)N)C(=O)N1CCC[C@@H]1C(=O)NCC(N)=O	inactive	inactive	inactive	inactive	inactive	inactive	inactive	inactive	inactive	inactive	-2.6	inactive	inactive			inactive			
O=C1CCC(=O)N1CO	inactive	inactive	inactive	inactive	inactive	inactive	inactive	inactive	inactive	inactive	-2.21	inactive	inactive			inactive			
C[C@@H]1CCC2[C@@H](C)[C@@H](O)O[C@@H]3O[C@@]4(C)CC[C@@H]1[C@@]23OO4 (stereo not given in full)	2.11 µM (active)	0.75 µM (active)		inactive						inactive	-10.7	inactive	inactive	9.52 µM [inconclusive] (active)			inactive	inactive	
Cc1cccc(Nc2ncccc2C(=O)O)c1C	inactive		inactive	inactive	inactive	inactive	29.8 µM (active)	inactive	inactive	inactive	-0.253	inactive	inactive		inactive	inactive			
COc1ccc(C[C@@H](C)NC[C@H](O)c2ccc(O)c(NC=O)c2)cc1	inactive		inactive			inactive				inactive	-1.9	inactive	inactive	inactive	inactive	inactive	inactive	inactive	
CCN(CC)CCC(=O)N1c2ccccc2Sc2ccc(Cl)cc21	23.7 µM (active)	26.6 µM (active)		inactive	inactive	inactive			inactive	inactive	3.32	14.1 µM (active)	14.1 µM (active)	inactive	inactive		inactive		
OC[C@H]1OC([S-])[C@H](O)[C@@H](O)[C@@H]1O.[Au+] (stereo not given in full)	10.6 µM (active)	7.5 µM (active)		inactive	inactive	inactive	inactive	inactive		inactive	-6.36	inactive	inactive	inactive	inactive	inactive		inactive	
CC[C@@H](C)CCCCC(=O)N[C@H](CCN)C(=O)N[C@@H](C(=O)N[C@H](CCN)C(=O)N[C@@H]1CCNC(=O)C([C@@H](C)O)NC(=O)[C@@H](CCN)NC(=O)[C@@H](CCN)NC(=O)[C@@H](CC(C)C)NC(=O)[C@@H](Cc2ccccc2)NC(=O)[C@@H](CCN)NC1=O)[C@@H](C)O (stereo partly drawn) (X3-[dDab][d(aThr)][dDab][dDab][dDab][dF][dL][dDab][dDab][ξThr(3R)]; lactam 4-C)	inactive		inactive	inactive	inactive	inactive	inactive	inactive	inactive	inactive	-6	inactive	inactive			inactive			
CC[C@@H](C(=O)O)[C@@H]1O[C@@H]([C@@H](C)[C@H](O)[C@H](C)C(=O)[C@H](CC)[C@H]2O[C@]3(C=C[C@@H](O)[C@]4(CC[C@@](C)([C@H]5CC[C@](O)(CC)[C@H](C)O5)O4)O3)[C@H](C)C[C@@H]2C)[C@@H](C)C[C@@H]1C	0.15 µM (active)	0.0944 µM (active)		0.151 µM (active)	inactive	inactive	inactive	inactive		inactive	-17.2	inactive	inactive		inactive	6.68 µM (active)			
CC(C)N=c1cc2n(-c3ccc(Cl)cc3)c3ccccc3nc-2cc1Nc1ccc(Cl)cc1	7.17 µM (active)	6.39 µM (active)		inactive	inactive		inactive	inactive	inactive	inactive	-3.58	inactive	inactive	inactive	inactive	11.4 µM (active)		inactive	
Cc1cccc(C)c1NC(=O)NC1=CCCN1C	inactive	inactive	inactive		inactive	inactive	inactive	inactive	inactive	inactive	-2.14	inactive	inactive			inactive			
CCN(CC)CCCC(C)Nc1cc(/C=C/c2ccccc2Cl)nc2cc(Cl)ccc12 (stereo not given)	26.6 µM (active)	29.8 µM (active)		inactive			26.6 µM (active)			inactive	-1.25	inactive	22.4 µM (active)	inactive	inactive		inactive	inactive	
CN(C)C(=O)CCSC(SCCC(=O)O)c1cccc(/C=C/c2ccc3ccc(Cl)cc3n2)c1 (stereo not given)	29.8 µM (active)	26.6 µM (active)		inactive	inactive		1.88 µM (active)			inactive		inactive	8.91 µM (active)	7.56 µM [inconclusive] (active)	inactive	inactive		2.37 µM (active)	4.47 µM (active)
CCN(CC)CCOCCOC(=O)C(CC)(CC)c1ccccc1	26.6 µM (active)	23.7 µM (active)	inactive	inactive	inactive	inactive	inactive	inactive	inactive	10 µM (active)	2.25	31.6 µM (active)	15.8 µM (active)						
COc1cc(-c2ccc(-[n+]3nc(-c4ccccc4)nn3-c3ccc([N+](=O)[O-])cc3)c(OC)c2)ccc1-[n+]1nc(-c2ccccc2)nn1-c1ccc([N+](=O)[O-])cc1	26.6 µM (active)	29.8 µM (active)		4.25 µM (active)	26.6 µM (active)	29.8 µM (active)		26.6 µM (active)		inactive	-16	inactive	inactive						
CC(C)=CCC/C(C)=C/C=C/C(C)=C/C=C/C(C)=C/C=C/C=C(C)/C=C/C=C(C)/C=C/C=C(\C)CCC=C(C)C	inactive		inactive	inactive	inactive	inactive	inactive			inactive	2.83	inactive	inactive	inactive	7.56 µM [inconclusive] (active)	inactive	inactive	6.68 µM (active)	
CCCCC/C=C\CCC(=O)N[C@H]1[C@H](Oc2c3cc4cc2Oc2ccc(cc2Cl)[C@@H](O[C@@H]2O[C@H](CO)[C@@H](O)[C@H](O)[C@H]2NC(C)=O)[C@@H]2NC(=O)[C@H](NC(=O)[C@@H]4NC(=O)[C@H]4NC(=O)[C@@H](Cc5ccc(c(Cl)c5)O3)NC(=O)[C@H](N)c3ccc(O)c(c3)Oc3cc(O)cc4c3)c3ccc(O)c(c3)-c3c(O[C@H]4O[C@H](CO)[C@@H](O)[C@H](O)[C@@H]4O)cc(O)cc3[C@@H](C(=O)O)NC2=O)O[C@H](CO)[C@@H](O)[C@@H]1O	inactive		inactive	inactive	inactive	inactive	inactive	inactive	inactive	inactive	0.769	inactive	inactive	inactive	inactive		inactive	inactive	

Source: PubChem BioAssay (Tox21)
